# Data as given in PubChem BioAssay AID1671190 (National Center for Advancing Translational Sciences (NCATS), 2021).
# Several values for one entry are separate records, joined by “and”; a condition that tells them apart may be missing. Equal values may be shown once. The whole screen tested about 580,000 compounds, of which about 6,100 (1.1%) were called active. Another 15% or so got no clear call; they are omitted. The list comes from a sample in which actives are over-represented; it also holds similar structures and randomly drawn compounds. Values without a mark were called inactive. Calls follow the shape of the dose curve; as a rule, active = well fitted inhibition curve with a large enough effect; inconclusive = small, poorly fitted or top-dose-only effect, or another doubt; inactive = no such curve, though single readings can be large or run the other way.
# Molecular target: Polyunsaturated fatty acid lipoxygenase ALOX12 (Homo sapiens) (UniProt P18054)
# Assay: Primary qHTS assay for inhibitors of human arachidonate 12S-lipoxygenase (ALOX12): Round 2
# Details: purified 12hLO, xylenol orange hydroperoxide absorbance; series mostly up to 108 µM; activity change, negative = inhibition: at the top concentration
# Outline: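 Purified human 12hLO at 150 nM in 25 mM Hepes, 0.01% Triton X-100, pH 7.0, preincubated 15 min at room temperature with compound. Reaction started with 40 uM arachidonic acid, 30 min at room temperature. Hydroperoxide measured by Fe-xylenol orange, 573/405 nm absorbance ratio.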
# % is scaled to controls: 0 for no effect and ±100 for the full control effect; potency is read from the fitted curve at half-maximal effect.
# Sequence of Polyunsaturated fatty acid lipoxygenase ALOX12 (Homo sapiens) (P18054 whole entry, looked up): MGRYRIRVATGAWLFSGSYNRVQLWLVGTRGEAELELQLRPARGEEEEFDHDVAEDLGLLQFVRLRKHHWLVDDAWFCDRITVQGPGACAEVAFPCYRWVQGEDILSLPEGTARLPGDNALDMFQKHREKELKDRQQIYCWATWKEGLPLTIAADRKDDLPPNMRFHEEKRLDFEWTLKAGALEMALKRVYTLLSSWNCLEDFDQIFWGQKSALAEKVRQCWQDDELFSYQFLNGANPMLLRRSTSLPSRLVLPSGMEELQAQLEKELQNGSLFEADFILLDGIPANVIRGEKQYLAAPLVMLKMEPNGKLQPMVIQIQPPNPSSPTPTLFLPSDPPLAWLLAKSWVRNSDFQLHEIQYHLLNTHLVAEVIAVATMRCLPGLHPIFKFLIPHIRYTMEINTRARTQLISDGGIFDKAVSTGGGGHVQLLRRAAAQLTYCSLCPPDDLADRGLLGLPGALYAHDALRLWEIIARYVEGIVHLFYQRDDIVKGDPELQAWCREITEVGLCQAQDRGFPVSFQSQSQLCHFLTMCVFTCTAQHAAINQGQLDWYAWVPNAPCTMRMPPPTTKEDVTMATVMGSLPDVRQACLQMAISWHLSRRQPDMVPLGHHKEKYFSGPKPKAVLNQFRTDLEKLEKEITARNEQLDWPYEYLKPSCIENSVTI
SMILES,Potency,"activity change, negative = inhibition"
O=c1oc2ccccc2cc1S(=O)(=O)c1cccc(Cl)c1,–,-19.4%
Cc1oc2cc([N+](=O)[O-])c(O)c([N+](=O)[O-])c2c1C(=O)c1ccc(Br)cc1,28.2 µM (active),–
CCOC(=O)C(NC(=O)CC(C)C)(Nc1sc2c(c1C(N)=O)CCCC2)C(F)(F)F (stereo not drawn),–,0.0335%
N#CC1=C(N)OC2=C(C(=O)CC(c3ccccc3)C2)C1c1cccs1 (stereo not drawn),11.2 µM (active),–
Cc1nnc(SCC(=O)NNC(=O)c2ccc(Cl)cc2)n1CC1CCCO1 (stereo not drawn),–,0.528%
[O-]/[N+](=C\c1ccc2ccccc2n1)c1ccccc1,11.2 µM (active),–
CCCNC(=O)C(C)OC(=O)c1cc(=O)[nH]c2ccccc12 (stereo not drawn),–,-59.8%
COC(=O)c1ccc2nc(-c3cccc(Br)c3)c(Cc3ccccc3C(F)(F)F)n2c1,–,0%
O=C(Cn1nc2c(cc1=O)CCCCC2)Nc1nc(-c2ccncc2)cs1,–,44%
Cc1ccc(S(=O)(=O)NCC(C)NS(C)(=O)=O)cc1 (stereo not drawn),–,-14.4%
CCn1ncc(N2CCC(NC(=O)c3ccc(OC(C)C)cc3)CC2)cc1=O,–,42.2%
CCOC(=O)/C=C/c1ccc(N)cc1,–,0.135%
CCN(CC)CCCNC(=O)c1ccc2c(=O)n(Cc3ccc4c(c3)OCO4)c(=S)[nH]c2c1,39.8 µM (active),–
CC(=O)N1CCC(C(=O)N(C)CC(=O)Nc2ccccc2C(F)(F)F)CC1,–,-4.93%
Cc1ccsc1C1C(C#N)=C(N)OC2=C1C(=O)CC(C)(C)C2 (stereo not drawn),–,0%
COc1ccc(-c2noc(CNC(=O)COc3cccc(C)c3C)n2)cc1OC,–,19.2%
COc1ccc(C(=O)N/N=C2\CCS(=O)(=O)c3ccc(F)cc32)cc1OC,–,11.9%
Cc1ccc(/C=C/C(=O)/C=C/c2ccc(C)cc2)cc1,–,-13.9%
Cc1ccc(NC(=S)Nc2ncccc2C)c(C)c1,8.91 µM (active),–
COC(=O)c1c(NC(=O)CCCOc2ccccc2)sc2c1CCC(C)C2 (stereo not drawn),–,0%
N#Cc1ccccc1Sc1ccccc1C(=O)Nc1ccc2c(c1)CCC2,20 µM (active),–
O=C(Nc1ccc(Cl)nc1)c1ccc2cc[nH]c2n1,–,5.64% [at 12.5 µM] and 1.76% [at 12.5 µM]
COc1ccc(/C=C/C2=CC(C)(C)NC(=S)N2)c(OC)c1,39.8 µM (active),–
CCC(CO)Nc1nc2c(c(=O)n(C)c(=O)n2C)n1Cc1c(Cl)cccc1Cl (stereo not drawn),–,-8.11%
CCCc1nc(-c2ccccc2O)n(-c2ccccc2)n1,–,-20.5%
O=C(O)c1ccc(CSc2ccc(Cl)cc2Cl)cc1,–,-47.7%
O=[N+]([O-])c1ccccc1N/N=C1\CCc2ccccc21,–,0.0102%

SMILES,Potency,"activity change, negative = inhibition"
S=C(NCc1ccccc1)Nc1ccc(NC(=S)NCc2ccccc2)c(Cl)c1,–,-3.77%
CCCNC(=O)C1(C)CCCN(Cc2cccc(C(F)(F)F)c2)C1 (stereo not drawn),–,-21.5%
Cc1c(Cc2ccccc2)c(=O)oc2c(C)c(OC(C)C(=O)O)ccc12 (stereo not drawn),–,-4.47%
Cc1cc2nc(/C(C#N)=C\c3ccc(OCc4ccc(F)cc4)cc3)[nH]c2cc1C,–,-13.3%
O=C(Nc1ccc(S(=O)(=O)Nc2ncccn2)cc1)c1cncc(Br)c1,–,-19.6%
O=C(Nc1ccccc1NS(=O)(=O)c1cccs1)c1ccc([N+](=O)[O-])cc1,–,-7.02%
Cc1ccc(N2C(=O)C3N=NN(CC(=O)N4N=C(c5cccc6ccccc56)CC4c4ccccc4)C3C2=O)cc1 (stereo not drawn),–,0%
CCS(=O)(=O)n1nc(-c2ccccc2)nc1SCc1ccccc1,28.2 µM (active),–
COC(=O)c1nc(-c2ccc(F)cc2)no1,–,-31.2%
Cc1onc(-c2ccc(F)cc2F)c1C(=O)Nc1cccc(C(F)(F)F)c1,–,-19%
Cc1nc2nc(NCc3cc(F)cc(F)c3)[nH]n2c(=O)c1C,–,3.05%
CCOc1ccc(S(=O)(=O)N2CCC(C(=O)NCc3ccccn3)CC2)cc1Cl,–,-25.1%
Cc1[nH]c2ccccc2c1C(=O)C(C)Sc1ccc2c(c1)OCCCO2 (stereo not drawn),14.1 µM (active),–
Cc1cccc(C(=O)Nc2cccc(-c3nn4c(C)nnc4s3)c2)c1,–,13.3%
Cc1ccc(-c2cn(CCC(N)=O)c(=O)cn2)cc1,–,-22.8%
O=C(CCC1NC(=O)c2ccccc2NC1=O)NC1CCCCCC1 (stereo not drawn),–,-0.849%
Cc1cccc(NCC(=O)Nc2cc(Cl)ccc2-n2cncn2)c1C,–,10.3%
CCC(CO)Oc1cc(NC(=O)c2ccc(Cl)cc2)c2ncn(C(C)C)c2c1 (stereo not drawn),3.16 µM (active),–
CCOC(=O)C1(C(F)(F)F)N=C(c2ccc(OC)cc2)OC(N(C)C)=N1 (stereo not drawn),–,0.631%
O=C(NC1CCCc2c1[nH]c1ccc(F)cc21)c1n[nH]c2c1CCCC2 (stereo not drawn),–,13.5%
Cc1nonc1OCCNC1CCC2(CCNCC2)CC1,–,-26.4%
O=C(O)COc1ccc2c(=O)c(Oc3ccc(Cl)cc3)coc2c1,12.6 µM (active),–
COc1ccc(Cl)cc1NC(=O)CCc1ncc(-c2ccc(C)cc2)o1,–,-24.8%
Cc1nc(-c2ccccc2Cl)sc1C(=O)NC1C=CS(=O)(=O)C1 (stereo not drawn),–,-16.6%
CC(C)OC(=O)c1ccc(NCc2cc(O)ccc2O)cc1Cl,10 µM (active),–
COc1cccc(CN2CCC(C(=O)NC(c3ccc4c(c3)OCO4)c3ccccn3)CC2)c1 (stereo not drawn),–,-2.37%
